From PubChem BioAssay AID1159580 (chemical genetic matrix, 2015)
The whole screen tested about 5,500 compounds, of which about 2,000 (36%) were called active. Roughly 18% stayed inconclusive and do not appear here. Cut-off read from the data, not from the text of the source: active = normalized growth mostly below about 0.91 (no sharp cut-off); inconclusive = no clear call, values can overlap the other calls; inactive = mostly above about 0.92. The list shows a part of the results.

Assay: chemical genetic growth profiling, strain panel (AID 1159580);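 note: tested at 20 µM; growth read once vehicle control cultures reached saturation at 30 °C; 1 = growth at the plate median or of vehicle wells; lower values mean less growth of the strain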
Conditions: growth OD

Measured: normalized growth

COC[C@]12CN(C=O)C3[C@@H]4[C@H](OC)C1[C@]3(C1CC3(O)C(OC)C(O)C4(OC(C)=O)C1C3OC(=O)c1ccccc1)[C@@H](OC)C[C@H]2O (stereo not given in full)
inactive: S. cerevisiae deletion strains, locus YJR066W, strain TOR1, stronger effect = lower value 0.991 | S. cerevisiae deletion strains, locus YJR075W, strain HOC1, stronger effect = lower value 1.02 | S. cerevisiae deletion strains, locus YKL009W, strain mrt4, stronger effect = lower value 0.991 | S. cerevisiae deletion strains, locus YKL068W, stronger effect = lower value 1 | S. cerevisiae deletion strains, locus YKL085W, strain MDH1 (second series), stronger effect = lower value 1.01 | S. cerevisiae deletion strains, locus YKL085W, strain MDH1, stronger effect = lower value 1.01 | S. cerevisiae deletion strains, locus YKL160W, strain elf1, stronger effect = lower value 1.01 | S. cerevisiae deletion strains, locus YKR001C, strain vps1, stronger effect = lower value 1.02 | S. cerevisiae deletion strains, locus YKR026C, strain gcn3, stronger effect = lower value 1.02 | S. cerevisiae deletion strains, locus YKR091W, strain srl3, stronger effect = lower value 1.01 | S. cerevisiae deletion strains, locus YLL001W, strain dnm1, stronger effect = lower value 1.01 | S. cerevisiae deletion strains, locus YLL026W, stronger effect = lower value 1.01 | S. cerevisiae deletion strains, locus YLL041C, strain sdh2, stronger effect = lower value 1.01 | S. cerevisiae deletion strains, locus YLR027C, strain aat2, stronger effect = lower value 1 | S. cerevisiae deletion strains, locus YLR039C, strain RIC1, stronger effect = lower value 1.06 | S. cerevisiae deletion strains, locus YLR058C, strain SHM2, stronger effect = lower value 1.02 | S. cerevisiae deletion strains, locus YLR102C, strain apc9, stronger effect = lower value 1.01 | S. cerevisiae deletion strains, locus YLR113W, strain HOG1, stronger effect = lower value 0.972 | S. cerevisiae deletion strains, locus YLR221C, strain rsa3, stronger effect = lower value 1.01 | S. cerevisiae deletion strains, locus YLR258W, strain gsy2, stronger effect = lower value 1.02 | S. cerevisiae deletion strains, locus YLR262C, strain YPT6 (second series), stronger effect = lower value 0.995 | S. cerevisiae deletion strains, locus YLR262C, strain YPT6, stronger effect = lower value 1.04 | S. cerevisiae deletion strains, locus YLR268W, strain sec22, stronger effect = lower value 0.992 | S. cerevisiae deletion strains, locus YLR320W, strain mms22, stronger effect = lower value 1.03 | S. cerevisiae deletion strains, locus YLR342W, strain FKS1 (second series), stronger effect = lower value 1.01 | S. cerevisiae deletion strains, locus YLR342W, strain FKS1, stronger effect = lower value 1.03 | S. cerevisiae deletion strains, locus YLR357W, strain rsc2, stronger effect = lower value 1.01 | S. cerevisiae deletion strains, locus YLR370C, strain arc18, stronger effect = lower value 1.01 | S. cerevisiae deletion strains, locus YLR371W, strain rom2, stronger effect = lower value 0.995 | S. cerevisiae deletion strains, locus YLR384C, strain iki3, stronger effect = lower value 1.01 | S. cerevisiae deletion strains, locus YLR418C, strain cdc73, stronger effect = lower value 1.05 | S. cerevisiae deletion strains, locus YML016C, strain PPZ1, stronger effect = lower value 0.999 | S. cerevisiae deletion strains, locus YML032C, strain rad52, stronger effect = lower value 0.995 | S. cerevisiae deletion strains, locus YML120C, strain ndi1, stronger effect = lower value 1.01 | S. cerevisiae deletion strains, locus YML124C, strain tub3, stronger effect = lower value 1.01 | S. cerevisiae deletion strains, locus YMR058W, strain fet3, stronger effect = lower value 1.01 | S. cerevisiae deletion strains, locus YMR078C, strain ctf18, stronger effect = lower value 1.01 | S. cerevisiae deletion strains, locus YMR125W, strain sto1, stronger effect = lower value 1.01 | S. cerevisiae deletion strains, locus YMR129W, stronger effect = lower value 1.01 | S. cerevisiae deletion strains, locus YMR205C, strain PFK2, stronger effect = lower value 1.01 | S. cerevisiae deletion strains, locus YMR223W, strain ubp8, stronger effect = lower value 1.01 | S. cerevisiae deletion strains, locus YMR231W, strain pep5, stronger effect = lower value 1 | S. cerevisiae deletion strains, locus YMR307W, strain GAS1, stronger effect = lower value 1.02 | S. cerevisiae deletion strains, locus YNL067W, strain RPL9B, stronger effect = lower value 1.03 | S. cerevisiae deletion strains, locus YNL071W, strain lat1, stronger effect = lower value 1 | S. cerevisiae deletion strains, locus YNL183C, strain NPR1, stronger effect = lower value 0.987 | S. cerevisiae deletion strains, locus YNL209W, strain ssb2, stronger effect = lower value 1 | S. cerevisiae deletion strains, locus YNL233W, strain BNI4, stronger effect = lower value 1.01 | S. cerevisiae deletion strains, locus YNL248C, strain rpa49, stronger effect = lower value 1.02 | S. cerevisiae deletion strains, locus YNL250W, strain rad50, stronger effect = lower value 1.04 | S. cerevisiae deletion strains, locus YNL271C, strain bni1, stronger effect = lower value 1.02 | S. cerevisiae deletion strains, locus YNL298W, strain CLA4, stronger effect = lower value 1.02 | S. cerevisiae deletion strains, locus YNL307C, strain MCK1, stronger effect = lower value 1.01 | S. cerevisiae deletion strains, locus YNL322C, strain KRE1 (second series), stronger effect = lower value 1.02 | S. cerevisiae deletion strains, locus YNR049C, strain mso1, stronger effect = lower value 1.01 | S. cerevisiae deletion strains, locus YNR052C, strain pop2, stronger effect = lower value 1.01 | S. cerevisiae deletion strains, locus YOL006C, strain TOP1, stronger effect = lower value 1.03 | S. cerevisiae deletion strains, locus YOL012C, strain htz1 0.737 | S. cerevisiae deletion strains, locus YOL147C, strain pex11, stronger effect = lower value 1 | S. cerevisiae deletion strains, locus YOR001W, strain rrp6, stronger effect = lower value 1.02 | S. cerevisiae deletion strains, locus YOR061W, strain CKA2, stronger effect = lower value 1.01 | S. cerevisiae deletion strains, locus YOR069W, strain VPS5, stronger effect = lower value 1.01 | S. cerevisiae deletion strains, locus YOR070C, strain gyp1, stronger effect = lower value 1 | S. cerevisiae deletion strains, locus YOR080W, strain dia2, stronger effect = lower value 1.01 | S. cerevisiae deletion strains, locus YOR083W, strain WHI5, stronger effect = lower value 1.01 | S. cerevisiae deletion strains, locus YOR106W, strain vam3, stronger effect = lower value 1 | S. cerevisiae deletion strains, locus YOR136W, strain idh2, stronger effect = lower value 1.01 | S. cerevisiae deletion strains, locus YOR144C, strain elg1, stronger effect = lower value 1.01 | S. cerevisiae deletion strains, locus YOR184W, strain ser1, stronger effect = lower value 1.01 | S. cerevisiae deletion strains, locus YOR231W, strain MKK1, stronger effect = lower value 1.01 | S. cerevisiae deletion strains, locus YOR265W, strain rbl2, stronger effect = lower value 1 | S. cerevisiae deletion strains, locus YOR270C, strain vph1, stronger effect = lower value 1.03 | S. cerevisiae deletion strains, locus YOR290C, strain snf2, stronger effect = lower value 1.02 | S. cerevisiae deletion strains, locus YOR316C, strain cot1, stronger effect = lower value 1.01 | S. cerevisiae deletion strains, locus YPL051W, strain arl3, stronger effect = lower value 1.01 | S. cerevisiae deletion strains, locus YPL078C, strain atp4, stronger effect = lower value 1.01 | S. cerevisiae deletion strains, locus YPL106C, strain sse1, stronger effect = lower value 0.999 | S. cerevisiae deletion strains, locus YPL240C, strain hsp82, stronger effect = lower value 1.01 | S. cerevisiae deletion strains, locus YPL256C, strain CLN2, stronger effect = lower value 1.08 | S. cerevisiae deletion strains, locus YPR119W, strain clb2, stronger effect = lower value 1 | S. cerevisiae deletion strains, locus YPR141C, strain kar3, stronger effect = lower value 0.998 | S. cerevisiae deletion strains, locus YPR163C, strain tif3, stronger effect = lower value 1.01 | S. cerevisiae deletion strains, locus YPR167C, strain met16, stronger effect = lower value 1.01 | S. cerevisiae deletion strains, strain wtn01, stronger effect = lower value 0.99 | S. cerevisiae strains, strain wild type, stronger effect = lower value 1.02
